Activity calls are given as the source filed them.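 Rule for the calls: active = peak inhibition of the KCNQ2 potassium channel above 30% at some tested dose, plus a fitted dose response curve; inactive = no inhibition at any dose, or no curve.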

This test deals with Potassium voltage-gated channel subfamily KQT member 2 (Rattus norvegicus) (UniProt O88943). The experiment in a line: blockade of KCNQ2 thallium flux – cell-based, FluxOR thallium flux, CRC set 2, selectivity assay for KCNK9 inhibitor project, SAR follow-up (AID 588800). The conditions noted are these: KCNQ2-expressing cells; series mostly up to 30 µM; thallium flux ratio, lower = inhibition: at the top concentration.
Sequence of Potassium voltage-gated channel subfamily KQT member 2 (Rattus norvegicus) (O88943 whole entry, looked up): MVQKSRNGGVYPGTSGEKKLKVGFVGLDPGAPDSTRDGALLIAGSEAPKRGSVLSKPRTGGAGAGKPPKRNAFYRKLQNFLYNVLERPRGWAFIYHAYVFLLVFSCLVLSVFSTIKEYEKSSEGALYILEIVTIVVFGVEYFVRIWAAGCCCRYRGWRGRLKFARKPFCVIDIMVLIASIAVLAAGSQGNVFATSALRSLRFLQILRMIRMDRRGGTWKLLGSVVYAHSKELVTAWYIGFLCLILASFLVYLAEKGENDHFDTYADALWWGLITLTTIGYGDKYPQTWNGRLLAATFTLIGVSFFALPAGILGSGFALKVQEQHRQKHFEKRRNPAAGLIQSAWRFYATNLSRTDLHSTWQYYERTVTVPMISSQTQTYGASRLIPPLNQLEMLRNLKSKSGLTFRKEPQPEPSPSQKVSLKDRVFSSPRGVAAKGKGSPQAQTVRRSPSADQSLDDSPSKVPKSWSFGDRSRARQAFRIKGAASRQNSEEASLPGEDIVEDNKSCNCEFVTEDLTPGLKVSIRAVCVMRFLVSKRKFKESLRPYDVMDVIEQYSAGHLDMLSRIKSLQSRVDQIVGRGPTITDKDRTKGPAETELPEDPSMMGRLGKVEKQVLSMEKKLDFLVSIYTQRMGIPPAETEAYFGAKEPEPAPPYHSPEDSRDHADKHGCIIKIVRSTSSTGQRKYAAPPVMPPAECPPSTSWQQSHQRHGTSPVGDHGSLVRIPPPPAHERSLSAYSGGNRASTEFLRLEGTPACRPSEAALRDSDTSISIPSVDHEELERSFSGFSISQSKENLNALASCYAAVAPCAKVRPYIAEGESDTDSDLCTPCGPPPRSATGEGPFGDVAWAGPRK
As to `CC(c1ccccc1)n1c(-c2ccco2)n[nH]c1=S` (stereo unspecified), the “thallium flux ratio, lower = inhibition” value is 0.187 (inactive).

`CCOc1ccccc1NC(=O)c1cccc(NC(=O)c2ccc(Cl)cc2)c1`: the “thallium flux ratio, lower = inhibition” value was 0.18 (inactive).

In the case of `COc1ccccc1C(=O)Nc1cccc(NC(=O)c2ccccc2)c1`, the “thallium flux ratio, lower = inhibition” value was 0.162 (inactive).

For the molecule `Cc1cccc(C(=O)Nc2cccc(NC(=O)c3cccc(C)c3)c2)c1`, the “thallium flux ratio, lower = inhibition” value is 0.203 (inactive).

Take `O=C(Nc1cccc(NC(=O)c2cccc(C(F)(F)F)c2)c1)c1ccccc1`: the “thallium flux ratio, lower = inhibition” value is 0.145 (inactive).

With `O=C(Nc1cccc(NC(=O)c2ccc(C(F)(F)F)cc2)c1)c1ccccc1`, the outcome was inactive.

Turning to `COc1ccccc1C(=O)Nc1cccc(NC(=O)c2ccccc2C)c1`, the “thallium flux ratio, lower = inhibition” value is 0.166 (inactive).

On to `CCOc1ccccc1C(=O)Nc1cccc(NC(=O)c2ccccc2C(F)(F)F)c1`, for which the “thallium flux ratio, lower = inhibition” value was 0.177 (inactive).

Take `Cc1cccc(C(=O)Nc2cccc(NC(=O)c3cccc(Cl)c3)c2)c1`: the “thallium flux ratio, lower = inhibition” value is 0.163 (inactive).

As for `Cc1cccc(C(=O)Nc2cccc(NC(=O)c3ccncc3)c2)c1`, the “thallium flux ratio, lower = inhibition” value was 0.163 (inactive).

With `CC(C1CC2CCC1C2)n1c(-c2ccco2)n[nH]c1=S` (stereo unspecified), the “thallium flux ratio, lower = inhibition” value is 0.2 (inactive).

As for `COc1ccc(-c2n[nH]c(=S)n2C(C)C2CC3CCC2C3)cc1` (stereo unspecified), the “thallium flux ratio, lower = inhibition” value is 0.157 (inactive).

As to `Cc1cccc(C(=O)Nc2cccc(NC(=O)c3ccc(Cl)cc3)c2)c1`, the “thallium flux ratio, lower = inhibition” value was 0.192 (inactive).

Turning to `CCOc1ccccc1NC(=O)c1cccc(NC(=O)c2cccc(OC)c2)c1`, the “thallium flux ratio, lower = inhibition” value is 0.172 (inactive).

With `O=C(Nc1cccc(NC(=O)c2ccccc2C(F)(F)F)c1)c1ccccc1`, the “thallium flux ratio, lower = inhibition” value was 0.218 (inactive).

Turning to `Cc1ccccc1-c1n[nH]c(=S)n1C(C)C1CC2CCC1C2` (stereo unspecified), the “thallium flux ratio, lower = inhibition” value was 0.186 (inactive).

For `CC(C1CC2CCC1C2)n1c(-c2ccsc2)n[nH]c1=S` (stereo unspecified), the “thallium flux ratio, lower = inhibition” value is 0.158 (inactive).

`COc1cccc(-c2n[nH]c(=S)n2C(C)C2CC3CCC2C3)c1` (stereo unspecified): the “thallium flux ratio, lower = inhibition” value was 0.176 (inactive).

For `O=C(Nc1cccc(NC(=O)c2cccnc2)c1)c1ccccc1`, the “thallium flux ratio, lower = inhibition” value was 0.218 (inactive).

Turning to `CCOc1ccccc1NC(=O)c1cccc(NC(=O)CC2CCCCC2)c1`, the “thallium flux ratio, lower = inhibition” value is 0.163 (inactive).

Turning to `Cc1cccc(C(=O)Nc2cccc(NC(=O)c3ccc(N(C)C)cc3)c2)c1`, the “thallium flux ratio, lower = inhibition” value was 0.206 (inactive).

With `CCOc1ccccc1NC(=O)c1cccc(NC(=O)C(C)(C)C)c1`, the “thallium flux ratio, lower = inhibition” value is 0.181 (inactive).

`CCOc1ccccc1NC(=O)c1cccc(NC(=O)c2cccc(C(F)(F)F)c2)c1`: the “thallium flux ratio, lower = inhibition” value was 0.173 (inactive).

Regarding `CCOc1ccccc1NC(=O)c1cccc(NC(=O)c2cccc(C)c2)c1`, the “thallium flux ratio, lower = inhibition” value is 0.176 (inactive).

`CCOc1ccccc1C(=O)Nc1cccc(NC(=O)c2cccc(C)c2)c1`: the “thallium flux ratio, lower = inhibition” value is 0.16 (inactive).

Regarding `Cc1ccc(-c2n[nH]c(=S)n2C(C)C2CC3CCC2C3)cc1` (stereo unspecified), the “thallium flux ratio, lower = inhibition” value was 0.174 (inactive).

For the molecule `O=C(Nc1ccccc1Cl)c1cccc(NC(=O)C2CCCC2)c1`, the “thallium flux ratio, lower = inhibition” value is 0.161 (inactive).

For `CC(C1CC2CCC1C2)n1c(-c2cccc(Cl)c2)n[nH]c1=S` (stereo unspecified), the “thallium flux ratio, lower = inhibition” value was 0.207 (inactive).

Consider `Cc1cccc(C(=O)Nc2cccc(NC(=O)c3ccccc3OC(F)(F)F)c2)c1`, for which the “thallium flux ratio, lower = inhibition” value was 0.178 (inactive).

Regarding `COc1ccccc1NC(=O)c1cccc(NC(=O)C2CCCC2)c1`, the “thallium flux ratio, lower = inhibition” value is 0.19 (inactive).

For `Cc1cccc(C(=O)Nc2cccc(NC(=O)c3ccc(C(F)(F)F)cc3)c2)c1`, the “thallium flux ratio, lower = inhibition” value was 0.16 (inactive).

In the case of `CC(C1CC2CCC1C2)n1c(-c2ccccc2Cl)n[nH]c1=S` (stereo unspecified), the “thallium flux ratio, lower = inhibition” value is 0.165 (inactive).

With `CCOc1ccccc1NC(=O)c1cccc(NC(=O)c2ccccc2C)c1`, the “thallium flux ratio, lower = inhibition” value is 0.159 (inactive).

For the molecule `Cc1ccccc1C(=O)Nc1cccc(NC(=O)c2ccccc2)c1`, the “thallium flux ratio, lower = inhibition” value is 0.195 (inactive).

`COc1ccccc1-c1n[nH]c(=S)n1C(C)C1CC2CCC1C2` (stereo unspecified): the “thallium flux ratio, lower = inhibition” value was 0.173 (inactive).

Turning to `CCOc1ccccc1NC(=O)c1cccc(NC(=O)c2ccc(C)cc2)c1`, the “thallium flux ratio, lower = inhibition” value is 0.179 (inactive).

The record behind these values is PubChem BioAssay AID588800 (Johns Hopkins Ion Channel Center, 2011).
